Assay [1] can be described thus: ATG_EGR_CIS: Attagene CIS-FACTORIAL HepG2 Assay for human Early Growth Response 1 (EGR1) (AID 2282938). The conditions noted are these: HepG2 Attagene CIS-FACTORIAL EGR reporter mRNA; actives raise or lower the signal. In short, it runs like this:
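Endpoint derived by bidirectional fitting versus DMSO vehicle. Method: cis-promoter reporter units transfected into HepG2, 24 h dosing, RNA isolation, RT-PCR with 6-FAM primer extension and HpaI digestion, then capillary electrophoresis fluorescence detection.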

The nature of assay [2]: ATG_M_19_CIS: Attagene CIS-FACTORIAL HepG2 Assay for M19 Transcription Factor (Internal Marker) (AID 2282939). Particulars: HepG2 Attagene CIS-FACTORIAL M19 internal marker reporter; actives raise or lower the signal. Summed up:
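Transfect HepG2 with MRTU reporter library → dose chemical, 24 h → isolate total RNA, reverse-transcribe with oligo(dT) → PCR, 6-FAM label, HpaI cut (2 h, 37 C) → capillary electrophoresis. Bidirectional fit vs DMSO.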

The nature of assay [3]: ATG_ERE_CIS: Attagene CIS-FACTORIAL HepG2 Assay for Estrogen Response Element (ERE) (AID 2282940). Particulars: HepG2 ERE cis-reporter, Attagene RNA transcript; actives raise or lower the signal. In short, it runs like this:
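Transient MRTU transfection of human HepG2; cis-element promoters; 24 h dosing; total RNA → RT (oligo dT) → PCR → 6-FAM primer extension → HpaI digest → CE fluorescence. Bidirectional fit, DMSO baseline.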

A short description of assay [4]: ATG_Ets_CIS: Attagene CIS-FACTORIAL HepG2 Assay for human Erythroblast Transformation Specific (ETS) (AID 2282941). The conditions noted are these: HepG2 ETS cis-reporter transcription, actives raise or lower the signal. Summed up: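 Steps: transfect HepG2 with multiple reporter units; treat compound 24 h; isolate RNA, DNase-treat, reverse-transcribe; PCR-amplify, label with 6-FAM, digest with HpaI; separate by capillary electrophoresis. Activity fitted both directions versus DMSO.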

Assay [5] deals with Hepatocyte nuclear factor 3-beta (Homo sapiens) (UniProt Q9Y261). Put plainly: ATG_FoxA2_CIS: Attagene CIS-FACTORIAL HepG2 Assay for human Forkhead box A2 (FOXA2) (AID 2282942). The conditions noted are these: HepG2 cis-reporter transcription factor activity, 24 h; actives raise or lower the signal. In short, it runs like this: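 Measured: reporter mRNA induction or loss in HepG2 transiently carrying multiple cis-regulated reporter units, 24 h after dosing. Quantified by RT-PCR plus capillary electrophoresis, normalised to DMSO.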
Chain of Hepatocyte nuclear factor 3-beta (Homo sapiens) (Q9Y261 whole entry, looked up): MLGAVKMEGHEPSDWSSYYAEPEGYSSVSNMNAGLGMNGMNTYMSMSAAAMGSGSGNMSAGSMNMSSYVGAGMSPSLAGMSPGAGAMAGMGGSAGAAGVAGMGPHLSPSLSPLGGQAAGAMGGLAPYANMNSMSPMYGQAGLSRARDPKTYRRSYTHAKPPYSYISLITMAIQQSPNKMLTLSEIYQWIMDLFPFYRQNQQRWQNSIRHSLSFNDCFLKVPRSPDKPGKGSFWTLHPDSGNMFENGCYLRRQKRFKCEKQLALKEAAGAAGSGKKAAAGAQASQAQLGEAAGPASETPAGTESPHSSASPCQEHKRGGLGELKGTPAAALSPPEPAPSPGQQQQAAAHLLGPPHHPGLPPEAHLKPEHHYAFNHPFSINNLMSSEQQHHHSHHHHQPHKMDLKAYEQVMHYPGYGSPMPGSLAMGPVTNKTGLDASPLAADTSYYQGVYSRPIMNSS

Assay [6] is described as follows: ATG_FoxO_CIS: Attagene CIS-FACTORIAL HepG2 Assay for human Forkhead box O (FoxO) (AID 2282943). Particulars: HepG2 Attagene cis-reporter, FoxO element, mRNA; actives raise or lower the signal. In short, it runs like this: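 Transfected HepG2 reporter cells exposed to test chemical for 24 h; reporter RNA measured by reverse transcription, PCR and fluorescent capillary electrophoresis; curves fitted for increases and decreases against DMSO.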

The nature of assay [7]: ATG_GLI_CIS: Attagene CIS-FACTORIAL HepG2 Assay for human Zinc Finger Protein GLI1 (AID 2282945). The conditions noted are these: HepG2, Attagene cis-factorial reporter mRNA, GLI element; actives raise or lower the signal. Summed up:
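Transiently transfected HepG2 cells report endogenous transcription factor activity via cis-element-driven reporter units. After 24 h compound exposure, reporter mRNA was measured by RT-PCR with capillary electrophoresis; bidirectional fitting against DMSO baseline.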

Assay [8] deals with Bile acid receptor (Homo sapiens) (UniProt Q96RI1). Put plainly: ATG_IR1_CIS: Attagene CIS-FACTORIAL HepG2 Assay for human Nuclear Receptor Subfamily 1 Group H Member 4 (NR1H4), IR1 submotif (AID 2282946). The conditions noted are these: IR1 reporter transcription, actives raise or lower the signal. In short, it runs like this: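 HepG2 cells transiently transfected with multiple cis-promoter-driven reporter units to measure endogenous transcription factor activity; 24 h exposure. Reporter mRNA read by RT-PCR, FAM labelling, HpaI digestion and capillary electrophoresis. Bidirectional fit versus DMSO.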
Chain of Bile acid receptor (Homo sapiens) (Q96RI1 whole entry, looked up): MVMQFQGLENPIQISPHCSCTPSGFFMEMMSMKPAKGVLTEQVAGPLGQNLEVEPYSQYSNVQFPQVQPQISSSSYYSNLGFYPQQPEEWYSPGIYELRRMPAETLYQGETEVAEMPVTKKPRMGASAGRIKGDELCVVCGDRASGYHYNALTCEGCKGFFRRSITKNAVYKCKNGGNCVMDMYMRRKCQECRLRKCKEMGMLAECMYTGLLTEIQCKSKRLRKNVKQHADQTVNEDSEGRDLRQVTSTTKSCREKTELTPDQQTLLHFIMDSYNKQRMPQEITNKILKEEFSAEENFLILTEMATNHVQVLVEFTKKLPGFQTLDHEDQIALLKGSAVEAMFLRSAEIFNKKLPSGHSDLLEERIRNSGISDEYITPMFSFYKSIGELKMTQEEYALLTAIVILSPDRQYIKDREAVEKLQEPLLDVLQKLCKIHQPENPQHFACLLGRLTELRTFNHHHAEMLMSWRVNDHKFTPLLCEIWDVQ

Assay [9] can be described thus: ATG_GRE_CIS: Attagene CIS-FACTORIAL HepG2 Assay for human Glucocorticoid Response Elements (GRE) (AID 2282947). The conditions noted are these: HepG2 GRE cis-reporter, Attagene multiplex mRNA; actives raise or lower the signal. Summed up: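 Endogenous transcription factor activity is read through cis-element reporter constructs transiently transfected into HepG2 cells. After 24 h treatment, labelled RT-PCR products are resolved by capillary electrophoresis; DMSO sets baseline for bidirectional curve fitting.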

Assay [10] can be described thus: ATG_GATA_CIS: Attagene CIS-FACTORIAL HepG2 Assay for human GATA Binding Protein (AID 2282944). Particulars: HepG2 GATA cis-element reporter, Attagene multiplex mRNA; actives raise or lower the signal. Summed up: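 Transient MRTU transfection, HepG2, 24 h compound exposure. Total RNA → oligo(dT) RT → PCR → 6-FAM primer extension → HpaI cut → CE. Bidirectional fit vs DMSO.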

Data on 18 compounds can be found in PubChem BioAssay (EPA / NIEHS).

Some compounds were tested as several samples or in several runs, with calls that do not always agree. Calls of active or inactive are those of the source. Rule for the calls: active = hit-call score of the fitted dose curve at least 0.9, where 1 is the maximum; inactive = score below 0.9.

As for `C=CC(=O)N(C)C`, the call in assay [1], in [2], in assay [3], in assay [4], in assay [5] and in assay [6] was inactive. Moreover, the result in assay [7], in assay [8] and in assay [9] was inactive.

On to `C[C@H]1O[C@@H](O[C@H]2[C@@H](O)C[C@H](O[C@H]3[C@@H](O)C[C@H](O[C@H]4CC[C@@]5(C)[C@H](CC[C@@H]6[C@@H]5CC[C@]5(C)[C@@H](C7=CC(=O)OC7)CC[C@]65O)C4)O[C@@H]3C)O[C@@H]2C)C[C@H](O)[C@@H]1O`, for which the AC50 was 650 nM (active) in assay [1], 56.4 nM (active) in [4], 472 nM (active) in [6] and 123 nM (active) in [9]. Also, the compound was classed as inactive in assay [2], in assay [3], in [5], in [7] and in assay [8].

In the case of `ClCC(Cl)CCl`, the call in [1], in assay [2], in assay [4], in assay [5], in assay [6] and in assay [10] was inactive. Further, the result in assay [7] and in assay [9] was inactive.

In the case of `O=[N+]([O-])c1c(Cl)c(Cl)cc(Cl)c1Cl`, the result in [1], in assay [2], in [3], in assay [4], in assay [5] and in assay [6] was inactive. Besides, the compound was called inactive in assay [7] and in [8].

On to `O=C(O)C(Cl)(Cl)Cl`, for which the result in assay [1], in assay [2], in assay [4], in assay [5], in assay [6] and in [10] was inactive. For the same compound, in assay [7], the compound was classed as inactive.

In the case of `O=CC=O`, the compound was called inactive in assay [1], in [2], in [3], in assay [4], in assay [5] and in assay [6]. Besides, the outcome in [7] and in assay [9] was inactive.

Regarding `Clc1ccc(COC(Cn2ccnc2)c2ccc(Cl)cc2Cl)cc1` (stereo not given), the result in assay [1], in [2], in assay [3], in [4], in assay [5] and in assay [6] was inactive. For the same compound, the compound was called inactive in assay [7], in assay [8] and in assay [9].

Take `C=CC#N`: the outcome in assay [1], in assay [2], in assay [4], in [5], in [6] and in assay [7] was inactive. Moreover, the compound was called inactive in [9]. Besides, in assay [3], the AC50 is 71.5 µM (active).

Take `CN(C)N=O`: the call in assay [1], in assay [2], in assay [4], in assay [5], in [6] and in assay [10] was inactive. Besides, the outcome in [7], in assay [8] and in [9] was inactive.

As to `CC(C)(C)CC(C)(C)c1ccc(O)cc1`, the compound was classed as inactive in assay [1], in assay [2], in assay [4], in assay [5], in assay [6] and in [10]. Besides, the call in assay [7], in assay [8] and in assay [9] was inactive. In addition, the AC50 in [8] was 16.3 µM (active).

On to `CCCCCCCCc1ccc(O)cc1`, for which the compound was classed as inactive in assay [1], in assay [2], in assay [4], in assay [5], in assay [6] and in [10]. Besides, the result in assay [7] and in assay [9] was inactive.

Regarding `CCc1ccccc1N`, the compound was called inactive in assay [1], in [2], in [3], in assay [4], in assay [5] and in assay [6]. The outcome in assay [7] and in assay [9] was inactive.

Regarding `C[C@]12CCC(=O)C[C@@H]1CC[C@@H]1[C@@H]2CC[C@]2(C)[C@@H](O)CC[C@@H]12`, the compound was called inactive in [1], in assay [2], in [4], in assay [5], in assay [6] and in assay [7]. Moreover, the outcome in [9] was inactive.

As for `Clc1ccc(C2(Cn3cncn3)CC(Br)CO2)c(Cl)c1` (stereo not given), the compound was classed as inactive in assay [1], in [2], in assay [4], in assay [5], in [6] and in assay [7]. The result in assay [8] and in [9] was inactive. In assay [3], the half-maximal activity concentration (AC50) was 2.54 µM (active).

As to `CC12CC1(C)C(=O)N(c1cc(Cl)cc(Cl)c1)C2=O` (stereo not given), the outcome in [1], in assay [2], in assay [4], in assay [5], in [6] and in [10] was inactive. In addition, the compound was classed as inactive in assay [7] and in [9].

In the case of `ClC1=C(Cl)[C@]2(Cl)[C@@H]3[C@@H](Cl)[C@@H](Cl)C[C@@H]3[C@@]1(Cl)C2(Cl)Cl`, the compound was classed as inactive in assay [1], in [2], in [3], in assay [4], in [5] and in assay [6]. The compound was called inactive in assay [7], in [8] and in assay [9].

In the case of `C=CCc1ccc(OC)cc1`, the compound was classed as inactive in [1], in assay [2], in [4], in [5], in assay [6] and in assay [10]. Besides, the call in assay [7] was inactive.

Consider `O=C1CCCN1`, for which the outcome in assay [1], in assay [2], in assay [3], in assay [4], in assay [5] and in assay [6] was inactive. Further, the compound was called inactive in assay [7], in assay [8] and in [9].

Broadly, the AC50 is the concentration at which the activity in the assay is half-maximal.
